PubChem BioAssay AID2018 (Sanford-Burnham Center for Chemical Genomics, 2009)
About 600 (50%) of roughly 1,200 compounds were called active. The set was probably picked from earlier hits. The list shows a part of the results. Measured potencies and affinities stand elsewhere. Values without a mark were called inactive. Cut-off read from the data, not from the text of the source: active = inhibition above about 42%; inactive = the rest.

molecular target: SUMO-conjugating enzyme UBC9 (Homo sapiens) (UniProt P63279); assay: SUMOylation inhibitor hit validation, confirmation, SUMOylation inhibitor project, biochemical, AlphaScreen (AID 2018); details: AlphaScreen in vitro SUMOylation assay; at 35 µM; hits give high values
Sequence (P63279 whole entry, looked up): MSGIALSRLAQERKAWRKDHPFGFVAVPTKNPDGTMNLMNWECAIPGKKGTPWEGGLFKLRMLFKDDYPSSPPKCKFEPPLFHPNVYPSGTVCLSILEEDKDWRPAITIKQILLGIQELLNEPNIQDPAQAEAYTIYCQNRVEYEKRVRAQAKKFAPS

| Structure (SMILES) | inhibition |
| --- | --- |
| Cc1ccc(C(=O)NC(C)c2nc3ccccc3n2CC(=O)Nc2c(C)cc(C)cc2C)cc1 (stereo not drawn) | 5.3% |
| O=C(O)CSc1cc(C(=O)c2ccccc2O)cn2c(=O)c3c(-c4ccccc4)csc3nc12 | 99.2% (active) |
| N#Cc1c(N)n(-c2cccc(C(=O)O)c2)c2nc3ccccc3nc12 | 43% (active) |
| COc1ccc(C(=O)Nc2nc3c(s2)Cc2cc(OC)ccc2-3)cc1 | 59.7% (active) |
| COc1ccccc1NC(=O)Nc1ccnn1Cc1cccs1 | 16.5% |
| C[C@@H]1CN=C2N(CCNC(=O)CCC3CCCCC3)[C@H](Cc3ccc(O)cc3)CN21 | 6% |
| CCOc1ccc(C2Nc3cccc4cccc(c34)N2)cc1OC | 73.4% (active) |
| Fc1cccc(-n2c(-c3cccs3)nc3nc4ccccc4nc32)c1 | 8.7% |
| O=c1[nH]c(Nc2ccccc2)cc2ccccc12 | 102% (active) |
| CCc1c(C)c2cc(Cl)c(O)c(CN(C)C)c2oc1=O | 14.3% |
| Cc1cccn2c(=O)c3cc(S(=O)(=O)c4ccc(F)cc4)c(=N)n(Cc4ccco4)c3nc12 | 7.6% |
| Cc1c(Br)c(O)c(Br)c2sc(=O)oc12 | 49.6% (active) |
| Cc1ccc(C(=O)N[C@H](C(=O)Nc2cc(Cl)cc(Cl)c2)C(C)C)cc1 | -24.1% |
| Nc1c(C(=O)Nc2ccccc2)sc2nc(-c3ccco3)ccc12 | -10.2% |
| N#Cc1c(N)nc2c(c1-c1ccc3c(c1)OCO3)CCc1ccccc1-2 | -58.5% |
| O=c1nc2s/c(=C\c3ccco3)c(=O)n2nc1Cc1ccccc1 | 26.6% |
| COc1ccc(NCc2cc3ccccc3[nH]c2=O)cc1 | 46.4% (active) |
| Cc1ccc(C)c(S(=O)(=O)C(C#N)c2nc3ccccc3nc2N2CCCC2)c1 (stereo not drawn) | 44.3% (active) |
| COc1ccccc1/C=C/C=N/NC(=O)c1cc(-c2ccco2)[nH]n1 | 60.4% (active) |
| O=C(COc1ccc2oc(-c3ccco3)cc(=O)c2c1)N1CCCCC1 | -2.7% |
| CNCc1ccccc1Sc1ccc(O)c(O)c1 | -26.2% |
| COc1ccc(/C=C2/C(=O)N(c3ccccc3)N=C2C)cc1OC | 38.1% |
| Cc1oc2c(c1C(=O)N1CCC(C)CC1)C(=O)c1ccccc1C2=O | 29.2% |
| Cc1ccc(S(=O)(=O)N2CCCCC2)cc1NC(=O)COC(=O)c1c(F)cccc1F | -6.2% |
| Cc1ccc(Cn2nnnc2CN2CCC(NC(=O)C(C)(C)C)CC2)cc1 | -8.9% |
| COc1cc(OC)c(C2Nc3cccc4cccc(c34)N2)c(OC)c1 | 91.3% (active) |
| S=c1[nH]nc(-c2cc(-c3ccco3)[nH]n2)n1-c1cccc2ccccc12 | 46.9% (active) |
| CC1=NN(c2ccccc2)C(=O)C1 | 53.2% (active) |
